Shown are actives, neighbours in structure and some others; about 1.9% of the full set was active somewhere.
ClpP mod: qHTS Assay for Activators of ClpP. purified B. subtilis ClpP, FRET peptide cleavage, 20 min. Potency, µM (top dose mostly 57.5 µM). ATP-dependent Clp protease proteolytic subunit (Bacillus subtilis (strain 168)), P80244. 340,000 compounds, 1.9% hits; active = well fitted falling curve with a large enough effect; inconclusive = small, poorly fitted or top-dose-only effect; inactive = no such curve, though single readings can be large or run the other way; note: the source files actives as falling curves though it sought activators and does not explain the sign; nearly all actives have a fitted effect of over 65% in size
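Purified B. subtilis ClpP, 10 microg/mL final in Tris/HCl pH8 with KCl, BSA, glycerol and Tween-20, cleaved an Abz/nitrotyrosine-quenched decapeptide. Fluorescence (ex 320, em 430) was read at 0 and 20 min at room temperature. Delta was normalized to 5.8 microM ADEP and DMSO/no-enzyme controls.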
Menin MLL FP TR: menin-MLL binding inhibition, Texas Red mutant peptide; O00255; Menin + Texas Red MLL mutant peptide, fluorescence polarization; Potency, µM (doses to about 61.6 µM), most hits filed as inhibitors; 270,000 compounds, 0.23% hits; AID 1768; active = well fitted inhibition curve with a large enough effect in the polarisation, with a control signal flat, not every such curve was filed as active; inconclusive = small, poorly fitted or top-dose-only effect, or effect the other way, or a change in a side signal; inactive = no such curve, though single readings can be large or run the other way; the % refers to the polarisation
CXXC DNA block: MLL CXXC-DNA interaction inhibition; AID 2662; Q03164; Potency, µM (series often up to 115 µM), actives largely listed as inhibitors; 290,000 compounds, 0.037% hits; MLL-CXXC / FITC-HOXA9 DNA fluorescence polarization; active = well fitted inhibition curve with a large enough effect in the polarisation, with a control signal flat, not every such curve was filed as active; inconclusive = small, poorly fitted or top-dose-only effect, or effect the other way, or a change in a side signal; inactive = no such curve, though single readings can be large or run the other way; the % refers to the polarisation
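Fluorescence polarization: 7 uM MLL-CXXC (stock) preincubated 5 min with compounds, then 50 nM fluorescein-HOX-A9 DNA (stock) added; 30 min ambient. Buffer 50 mM Tris-HCl pH 7.5, 50 mM NaCl, 1 mM DTT, 0.05% BSA.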
Epigenetic reg: epigenetic control regulation, reporter derepression; murine LDR cells, GFP reporter derepression, 30 h; Potency, µM (top dose mostly 53.9 µM), hits mostly activators; 280,000 compounds, 0.2% hits; active = well fitted activation curve with a large enough effect; inconclusive = small, poorly fitted or top-dose-only effect; note: nearly all actives have a fitted effect of over 60% in size
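Murine LDR cells carrying a silenced, genomically integrated CMV-driven GFP reporter were exposed to compound for 30 hours at 37 C. After PBS washes, GFP-positive cells (20–120 um objects) were counted by laser-scanning microplate cytometry.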
Menin MLL FP FL: inhibitors of human menin-MLL interaction, wild-type MLL peptide; Fluorescence polarization, fluorescein-MLL peptide displacement from menin; FP activity change, % at 61.4 µM; 290,000 tested, under 10 active; active = well fitted curve in the direction sought with a large enough effect in the polarisation, not every such curve was filed as active; inconclusive = small, poorly fitted or top-dose-only effect, or effect the other way, or a change in a side signal; inactive = no such curve, though single readings can be large or run the other way; the % refers to the polarisation
PINK1 expr mod: modulators of PINK1 expression | PINK1 immunofluorescence, high-content cytometry, 24 h | Potency, µM (series often up to 76.6 µM), actives largely listed as activators | 410,000 compounds, 0.2% hits; active = well fitted activation curve with a large enough effect; inconclusive = small, poorly fitted or top-dose-only effect; cell line not stated here; note: nearly all actives have a fitted effect of over 65% in size
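Fluorescence from anti-PINK1 antibody, together with nuclear and cell stains, was scanned on a laser-scanning cytometer. Before staining, stable-line cells were incubated 24 hours with compounds at 5 concentrations; primary antibody 12 h at 10 degrees C.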
Hits are given with their value; i = inactive; ? = inconclusive; nt = no result given; ! = not confirmed by another sample; [ ] = dose if it differs, or a comment.

SMILES	ClpP mod	Menin MLL FP TR	CXXC DNA block	Epigenetic reg	Menin MLL FP FL	PINK1 expr mod
Cc1cc(C(=O)Nc2sc(C)c(-c3ccc(F)cc3)c2C(N)=O)no1	13µM	i	i	i	i	i
CCn1nnc(NC(=O)c2ccc(-c3ccc(Cl)cc3)o2)n1	11.2µM	i	i	i	i	i
O=C1C2C3C=CC(C4CC34)C2C(=O)N1/N=C/c1ccc(-c2cccc([N+](=O)[O-])c2)o1 (stereo unspecified)	32µM	?	i	i	i	i
O=C(NCc1ccccc1)C1C(=O)Nc2ccccc2C(=O)N1Cc1ccccc1 (stereo unspecified)	i	nt	nt	nt	nt	nt
CCOC(=O)C1CCN(C(=O)Cn2c(-c3cccs3)cc3cc(Cl)ccc32)CC1	35.5µM	nt	nt	i	nt	i
COc1ccc(C2CC(c3cccs3)=NN2C(=O)CSc2nc3ccccc3o2)cc1 (stereo unspecified)	32µM	i	i	i	i	i
COc1ccccc1C(=O)NCCNc1nc2cc(C)cc(C)c2cc1C#N	i	i	i	nt	i	i
Cc1nn(C)c(Cl)c1CN1CCCC(C(=O)Nc2ccc(-c3cscn3)cc2)C1 (stereo unspecified)	25.1µM	nt	i	nt	nt	i
O=C(O)[C@H](O)[C@@H](O)[C@H](O)[C@H](O)CO	nt	i	i	nt	i	nt
COc1cc2c(C(=O)O)c(C)n(CC(C)C)c2c2ccccc12	35µM	?	i	i	i	i
Cc1cccn2c(=O)c3cc(C(=O)NCc4ccco4)c(=N)n(C(C)C)c3nc12	14.1µM	i	i	i	i	i
COc1ccc(-c2cc(-c3ccccc3)c(C#N)c(SCC(=O)Nc3ncc(C)s3)n2)cc1	7.9µM	?	i	i	i	i
Nc1c(S(=O)(=O)c2cccs2)c2nc3ccccc3nc2n1Cc1cccs1	32µM	?	i	i	i	?
Cc1ccc(-c2cc(C(F)F)nc(N3CCC(C)CC3)n2)cc1	25.1µM	i	i	i	i	i
Cc1ccc(-c2nc(C#N)c(NCc3ccco3)o2)cc1	20µM	i	i	i	i	i
CC(=O)NCC(=O)NCC1Cc2cc(C)cc(-c3ccccn3)c2O1 (stereo unspecified)	nt	nt	nt	nt	nt	i
CC(=O)c1ccc([N+](C)(C)C)cc1	i	nt	nt	nt	nt	i
COc1cccc(CN2CCC3(CCC(CNC(=O)c4ccccc4)O3)CC2)c1 (stereo unspecified)	nt	nt	nt	nt	nt	i
CN1CCCc2ccccc21	i	nt	nt	nt	nt	i
Cc1cc(S(=O)(=O)N2CCOCC2)ccc1OCC(=O)Nc1ccc(F)cc1	12.6µM	i	i	nt	i	i
O=C(CN1C(=O)/C(=C\c2ccc(F)cc2)Oc2ccccc21)N1CCN(c2ccccn2)CC1	22.4µM	i	i	i	i	i
COc1cc2c(NC3CCN(C)CC3)nc(N3CCCN(C)CC3)nc2cc1O	i	nt	nt	nt	nt	i
COc1ccc(NC(=O)c2sc3nc4c(cc3c2N)CN(Cc2ccccc2)CC4)cc1OC	i	nt	nt	18µM	nt	i
Cc1cc(=O)oc2cc(OCC(=O)N3CC(C)OC(C)C3)ccc12 (stereo unspecified)	?	i	i	i	i	i
Cc1cc(C)c(C#N)c(N2CCN(c3ccc(F)cc3)CC2)n1	nt	i	i	nt	i	i
SMILES	ClpP mod	Menin MLL FP TR	CXXC DNA block	Epigenetic reg	Menin MLL FP FL	PINK1 expr mod
O=C(CBr)c1ccc(Oc2ccc(C(=O)C[n+]3ccccc3Cl)cc2)cc1	i	nt	nt	nt	nt	i
O=C(C1CCCN(Cc2ccccc2[N+](=O)[O-])C1)N1CCCC1 (stereo unspecified)	28µM	i	i	nt	i	i
Cn1nc(C(=O)N2CCN(c3ccc(Cl)cc3)CC2)c2c1-c1ccccc1S(=O)(=O)C2	i	nt	i	i	nt	i
O=c1[nH]c(Nc2ccccc2)cc2ccccc12	28µM	i	i	i	i	i
O=C1CC(N2CCC(O)CC2)C(=O)N1c1ccc(Br)cc1 (stereo unspecified)	i	i	i	i	i	i
CCCN1C(=O)S/C(=C/c2ccc(N3CCOCC3)o2)C1=O	nt	nt	?	10µM	?	39.8µM
C/C(=N\NC(=O)c1nc2ccccn2c1C)c1cccc([N+](=O)[O-])c1	18µM	i	i	i	i	i
OCc1cn(-c2ccccc2)nc1-c1ccc2c(c1)OCCO2	28µM	nt	i	i	i	i
C/C(=N\NC(=O)c1nc2ccccn2c1C)c1ccc2c(c1)OCO2	i	i	i	i	i	i
Cc1ccc(S(=O)(=O)c2nnn3c2nc(NCc2ccc4c(c2)OCO4)c2sccc23)cc1C	20µM	nt	nt	i	nt	i
Cn1nnnc1Sc1ccc(C(=O)O)cc1[N+](=O)[O-]	nt	nt	i	i	i	i
Cc1cc2c(C)nc(-c3ccccc3)nc2o1	i	?	i	i	i	i
CCCOc1ccccc1-c1nc2c([nH]1)c(=O)[nH]c(=O)n2C	32µM	i	i	i	i	i
O=C(NC1CCN(S(=O)(=O)c2ccc(F)cc2)CC1)c1ccc(F)cc1	i	i	i	nt	i	i
CCCN1CCN(C(=O)Cn2c(-c3cccs3)cc3cc(F)ccc32)CC1	i	nt	nt	i	nt	i
CC1=C(C#N)C(c2cccnc2)C2=C(CC(C)(C)CC2=O)N1 (stereo unspecified)	14.1µM	i	i	i	i	i
O=C(NCCCN1CCOCC1)c1cc(-c2ccc(F)cc2)nc2ccccc12	i	nt	nt	nt	nt	i
CCCCNC(=O)c1cc2c(=O)n3cccc(C)c3nc2n(CCN2CCOCC2)c1=N	12.6µM	i	i	i	i	i
CNc1ccc(/C=C/c2ccnc3ccccc23)cc1	i	nt	nt	nt	nt	i
O=C(OCc1ccccc1)C1=NNC2C(=O)N(c3ccccc3)C(=O)C12 (stereo unspecified)	22µM	i	i	i	i	i
CCOC(=O)N1CCN(Cc2ccc3c(c2)CN(C(=O)c2ccc(C#CC(C)(C)O)o2)CCO3)CC1	nt	nt	nt	nt	nt	i
Cn1c(-c2ccc(N)cc2)nc2ccccc21	2.8µM!	i	i	i	i	i
CS(=O)(=O)N1CCN(C(=O)c2cc(-c3cccs3)nc3ccccc23)CC1	11.2µM	i	i	i	i	i
CCN1CCN(c2cc(C)c3cc(NC(=O)CCC(=O)Nc4ccc(OC)c(OC)c4)ccc3n2)CC1	i	i	i	nt	i	i
O=C(/C=C/c1c(F)cccc1Cl)NCc1ccco1	10µM	i	i	i	i	i
CCCN1C(=O)S/C(=C\c2ccc(N3CCOCC3)cc2C)C1=O	nt	i	?	i	?	nt
CCNS(=O)(=O)c1ccc2c3c(cccc13)C(=O)N2	32µM	i	i	i	i	i
CC(C)N1C[C@@H](Sc2ccccn2)C[C@H]1C(=O)Nc1ccc2c(c1)Nc1ccccc1CC2	nt	nt	nt	nt	nt	i
CC(C)c1ccc(NC(=O)Cn2c(=O)n(Cc3nc(-c4ccccc4)no3)c(=O)c3cc4c(cc32)OCO4)cc1	?	nt	nt	i	nt	i
